According to PubChem BioAssay (NCI):
This is part of a sample that, as a whole, favours compounds with a hit. Of some 83,000 tested, about 20% had one in any assay.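 In brief: 96-well plates, 48 h treatment, single concentration, percent growth endpoint.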 Unmarked numbers belong to inactive results. Active and inactive are the calls of the source.

System: NCI/ADR-RES ovarian
Assay: NCI-60 one-dose screen, 48 h (100 = growth as untreated, 0 = no growth, -100 = all killed)
Settings: 10 µM unless noted
Protocol: Growth inhibition of the NCI/ADR-RES human […] tumor cell line is measured as a screen for anti-cancer activity. Cells are grown in 96 well plates and exposed to the test compound for 48 hours. Compounds are tested at a single concentration, which is 10^-5 M for most compounds. The reported endpoint is percent growth (GI% or GIPRCNT), where numbers from 0 - 100% represent growth inhibition, and numbers from -100% - 0 represent cell death. For example, a value of 40 represents 60% growth inhibition. A value of 0 means no net growth occurred over the course of the experiment. A value of -40 indicates 40% of cells at the beginning of the experiment died by the end of the experiment. A value of -100 means all cells are dead at the end of the experiment.
NCI-60 Human Tumor Cell Lines Screen was performed using the standard one-dose NCI protocol, which is described in more detail at https://dtp.cancer.gov/discovery_development/nci-60/default.htm.
Compounds with GIPRCNT values below 10 were considered active. Activity score was based on GIPRCNT using the following formula: […]
Score is 0 for GIPRCNT values of 100 or above, 50 for GIPRCNT values of 0, and 100 for GIPRCNT values of -100.

**Q.** How did the growth turn out when `CC(C)(C)[Si](C)(C)OC1[C@@H](COC(N)=O)O[C@@H](n2cnc3c(N)ncnc32)[C@H]1O[Si](C)(C)C(C)(C)C` (stereo not given in full) was run?
**A.** The growth was 87.4%.

**Q.** With `Cc1ccc2nc(NC(=O)CSC(=S)N3CCN(Cc4ccccc4)CC3)sc2c1` as the molecule, how does the growth read?
**A.** Its growth is 22.6%.

**Q.** How did the growth turn out when `Cc1ccc(S(=O)(=O)c2ccc3[nH]c(=O)[nH]c(=O)c3c2)cc1` was run?
**A.** Its growth is 107%.

**Q.** For `COc1ccc(C2=NOC(CC(=O)N(CCO)CCO)C2)cc1OC1CCCC1` (stereo not given), which growth is on record?
**A.** Its growth is 101%.

**Q.** Which growth does the source give for `C=CC(=O)N1CC2(CCC(n3nc(-c4ccc(Oc5ccccc5)cc4)c4c(N)ncnc43)CC2)C1` here?
**A.** The growth was -9.16% (active).

**Q.** Which growth does the source give for `CC(C)N1CCN(c2ccc(OC[C@H]3CO[C@](Cn4cncn4)(c4ccc(Cl)cc4Cl)O3)cc2)CC1` here?
**A.** Its growth is 88.1%.

**Q.** How did the growth turn out when `CCN1CCN(C(=S)SCC(=O)Nc2nc3ccc(OC)cc3s2)CC1` was run?
**A.** The growth was 99.6%.

**Q.** `Clc1cccc(Cl)c1Nc1ccc2nnc(-c3ccncc3)n2n1` was tested. Which growth did it give?
**A.** The growth was 101%.

**Q.** With `CC(C)(C)[Si](C)(C)OC1[C@@H](O[Si](C)(C)C(C)(C)C)[C@@H](CNC(=O)NC(=O)C(F)(F)F)O[C@H]1n1cnc2c(NC(=O)Nc3ccccc3)ncnc21` (stereo not given in full) as the molecule, how does the growth read?
**A.** The growth was 85.5%.

**Q.** With `Oc1ccccc1/C=N/Nc1nc2ccccc2s1` as the molecule, how does the growth read?
**A.** Its growth is 51.6%.

**Q.** `O=C1c2cc(S(=O)(=O)O)ccc2C(=O)c2c1cccc2[N+](=O)[O-]` was tested. Which growth did it give?
**A.** The growth was 111%.

**Q.** `CN1CCc2c(c3ccccc3c3ccccc23)C1` was tested. Which growth did it give?
**A.** Its growth is 45%.

**Q.** For `O=C(CCc1nnc2sc(/C=C\c3ccccc3)nn12)c1nc2ccccc2[nH]1`, which growth is on record?
**A.** Its growth is 89.5%.

**Q.** How did the growth turn out when `CCOC(=O)c1cc2c(n(C)c1=O)-c1cnn(-c3ccc(OC)cc3)c1CC2` was run?
**A.** The growth was 114%.

**Q.** Which growth does the source give for `O=C(O)c1ccccc1Oc1cc(-c2ccco2)nc(OCCBr)n1` here?
**A.** Its growth is 105%.

**Q.** How did the growth turn out when `O=C1/C(=C/c2ccc(Cl)cc2)CN(Cc2cn(CCCNc3ccnc4cc(Cl)ccc34)nn2)C/C1=C\c1ccc(Cl)cc1` was run?
**A.** Its growth is 2.36% (active).

**Q.** `O=C1c2[nH]cc(CN[C@@H]3CCCN3)c2C(=O)c2c1c(O)c1ccccc1c2O` was tested. Which growth did it give?
**A.** Its growth is 20.3%.

**Q.** `COc1cc(C2CC(=O)Nc3c2ccc2ccccc32)cc(Br)c1OC` (stereo not given) was tested. Which growth did it give?
**A.** The growth was -10.7% (active).

**Q.** For `CCN(CC)c1ccc2c(c1)OS(=O)(=O)N=C2`, which growth is on record?
**A.** Its growth is 95.6%.

**Q.** `Cc1cc(C)c(S(=O)O)c(C)c1` was tested. Which growth did it give?
**A.** The growth was 97%.

**Q.** Which growth does the source give for `CC(C)(C)[Si](C)(C)OC1[C@@H](CNC(=O)NC(=O)CCl)O[C@@H](n2cnc3c(N)ncnc32)[C@H]1O[Si](C)(C)C(C)(C)C` (stereo not given in full) here?
**A.** The growth was -30.4% (active).

**Q.** For `CCCC1=NNC(=O)C1`, which growth is on record?
**A.** The growth was 115%.

**Q.** With `O=C1/C(=C/c2ccc(Cl)cc2)N=C(c2ccccc2)N1CCc1cccs1` as the molecule, how does the growth read?
**A.** The growth was 56.7%.

**Q.** For `C[C@H]1C(=O)C23CCC1C[C@@]21O[C@@H]2C(C)(C)C=CC(=O)C23COC1=O`, which growth is on record?
**A.** Its growth is 106%.

**Q.** With `COC(=O)[C@H]1CCCN1C(=O)[C@H]1CCCN1C(=O)[C@@H](Cc1c[nH]c2ccccc12)NC(=S)Nc1cc(C(F)(F)F)cc(C(F)(F)F)c1` as the molecule, how does the growth read?
**A.** Its growth is 89.9%.

**Q.** Which growth does the source give for `CN1CCn2c(c(Sc3ccc(C(=O)NO)cc3)c3ccccc32)C1=O` here?
**A.** The growth was 64.1%.

**Q.** Which growth does the source give for `Cc1nc(NN)c([N+](=O)[O-])c(NN)n1` here?
**A.** Its growth is 119%.

**Q.** `CCC(=O)Nc1nnc(Cc2ccc(OC)c(OC)c2)s1` was tested. Which growth did it give?
**A.** Its growth is 81.3%.

**Q.** `Cc1ccc(S(=O)(=O)N2CCc3ccc(O)c4c3C2Cc2cc(Cl)ccc2-4)cc1` (stereo not given) was tested. Which growth did it give?
**A.** Its growth is 42.6%.

**Q.** How did the growth turn out when `COc1cc(-c2ccc3cc(OC)c(OC)c(OC)c3c2)cc(OC)c1OC` was run?
**A.** The growth was 36.6%.

**Q.** For `O=C(CCCCCCC(=O)Nc1ccc2c(c1)/C(=C/c1ccc[nH]1)C(=O)N2)NO`, which growth is on record?
**A.** The growth was 35.7%.

**Q.** `COc1ncc(F)c(OC)n1` was tested. Which growth did it give?
**A.** Its growth is 105%.

**Q.** For `CNc1ccc(Br)cc1-c1n[nH]c(=O)[nH]c1=O`, which growth is on record?
**A.** The growth was 105%.

**Q.** How did the growth turn out when `Cn1cc(C(=O)NCCC(=N)N)cc1NC(=O)CN=C(N)N` was run?
**A.** Its growth is 94.2%.

**Q.** Which growth does the source give for `Nc1nc2c(s1)CCc1c-2c(Br)n(Cc2ccccc2)c1Br` here?
**A.** The growth was 89.7%.

**Q.** Which growth does the source give for `CON=C1C[C@]2(C[C@@H]3C[C@@H](C/C=C(\C)C[C@@H](C)/C=C/C=C4\CO[C@@H]5[C@H](O)C(C)=C[C@@H](C(=O)O3)[C@]45O)O2)O[C@H](/C(C)=C/C(C)C)[C@H]1C` here?
**A.** The growth was 64.8%.

**Q.** How did the growth turn out when `O=c1[nH]c(=S)[nH]c(=O)n1Cc1cccc2ccccc12` was run?
**A.** Its growth is 108%.

**Q.** For `O=c1ccc2ccccc2o1`, which growth is on record?
**A.** Its growth is 105%.

**Q.** For `N#Cc1ccc(C(F)(F)F)nc1N1CCC(C(=O)Nc2ccc(Cl)cc2)CC1`, which growth is on record?
**A.** The growth was 72.1%.

**Q.** Which growth does the source give for `O=C1C2CC3C(CC2C(=O)[N]1[Sn]([c]1ccccc1)([c]1ccccc1)[c]1ccccc1)C1(Cl)C(Cl)=C(Cl)C3(Cl)C1(Cl)Cl` (stereo not given) here?
**A.** Its growth is -55.5% (active).
